# In PubChem BioAssay AID504832 (National Center for Advancing Translational Sciences (NCATS), 2011):
# The campaign covered roughly 310,000 compounds. About 18,000 (5.8%) were called active. Roughly 22% stayed inconclusive and do not appear here. What follows is part of a selection rich in actives, with near analogues and random picks from the rest. Values without a mark were called inactive. The call rests on the fitted dose curve; in most records, active means well fitted inhibition curve with a large enough effect; inconclusive means small, poorly fitted or top-dose-only effect, or another doubt; inactive means no such curve, though single readings can be large or run the other way.
# Experiment: Primary qHTS for delayed death inhibitors of the malarial parasite plastid, 48 hour incubation
# Conditions: P. falciparum luciferase growth in erythrocytes; series mostly up to 28.7 µM; activity change, negative = inhibition: at the top concentration
# Outline: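 Luciferase-expressing P. falciparum in infected erythrocytes (2% hematocrit, 0.1% parasitemia final) in RPMI 1640/0.5% Albumax were exposed to compound for 48 hours at 37 C, 5% CO2; growth read as luminescence.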
# On the % scale 0 is the no-effect control and ±100 the full control effect; potency means the concentration at half of the fitted maximal effect.
SMILES,"activity change, negative = inhibition",Potency
CCCc1ccc(OCC(O)CN2CCN(CCO)CC2)cc1 (stereo unspecified),5.68%,–
Cc1cc(=O)[nH]c(Nc2cccc(Br)c2)n1,24.1%,–
O=C(O)CN1CCN(C(c2ccccc2)c2ccccc2)CC1,-9.74%,–
Cc1nn(-c2ccccc2)c(C)c1C(=O)OCC(=O)NC(=O)NC1CCCCC1,1.1%,–
CCOC(=O)c1c(C)[nH]c(C(=O)OCC(=O)N2CCCC2=O)c1C,2.47%,–
CCN(CC)S(=O)(=O)c1ccc(N2CCOCC2)c(NC(=O)C2CSC3(C)CCC(=O)N23)c1 (stereo unspecified),0%,–
CCc1ccccc1OCC(=O)Nc1ccc(C)c(S(=O)(=O)N2CCCCCC2)c1,–,10.4 µM (active)
Cc1cc(=O)oc2c3c(cc(OCC(=O)N[C@H](C(=O)O)c4ccccc4)c12)OC(C)(C)CC3,5.58%,–
Cc1ccc2c(c1)N(CC(=O)N1CCOCC1)C(=O)CO2,17.2%,–
CN(C(=O)CC1C(=O)NCCN1Cc1ccc(F)cc1Cl)C1CCCCC1 (stereo unspecified),–,11.7 µM (active)
COc1ccccc1-n1c(SCC(=O)Nc2cccc(C(=O)O)c2)nnc1-c1ccccc1O,-3.16%,–
CCC(C)C(NC(=O)C1CCC(=O)N1C(=O)OCc1ccccc1)C(=O)NC(C(=O)N1CCCC1C(N)=O)C(C)CC (stereo unspecified),-37.5%,–
S=C(Nc1ccc(Br)cc1)NC1CCN(Cc2ccccc2)CC1,–,11.7 µM (active)
CCc1ccc(C(=O)COC(=O)c2ccco2)cc1,16%,–
CC(C)C[C@H](NC(=O)C1CC(=O)N(c2ccc3c(c2)OCCO3)C1)C(=O)NC1CCCC1 (stereo partly specified),-6.29%,–
CC(C)(C)c1ccccc1NC(=O)CN1C(=O)NC2(CCCC2)C1=O,-0.115%,–
S=C(NCCCc1ccccc1)Nc1ccc(Br)cc1,-6.46%,–
COc1cc(CC(=O)N2CCC(n3nccc3NC(=O)C3CC3)CC2)cc(OC)c1OC,41.4%,–
Cc1ccccc1C(=O)NC(=S)Nc1ccc(N2CCN(C(=O)c3ccccc3)CC2)cc1,-9.42%,–
CC(C)NC(=S)NN=C1CCCCCCCCCCC1,–,11.7 µM (active)
COc1ccc(N2CCN(C(=O)C3CCN(C(=O)c4ccccc4Cl)CC3)CC2)cc1,1.99%,–
Cc1nc2ccccc2c(=O)n1Cc1ccc([N+](=O)[O-])cc1,6.4%,–
CCCCN(C)CCC(=O)Nc1ccc(Cl)cc1,-3.3%,–
Cc1cccc(NC(=O)c2cccnc2Cl)n1,9.63%,–
Cc1cc(C)nc(N/N=C/c2c(CO)cnc(C)c2O)n1,–,10.4 µM (active)
O=C(Cc1ccccc1F)NC1CCSc2ccccc21 (stereo unspecified),73.8%,–

SMILES,"activity change, negative = inhibition",Potency
O=C(NCc1ccccc1Cl)C(=O)NCC1CCCN1S(=O)(=O)c1cccs1 (stereo unspecified),–,14.7 µM (active)
CC(Oc1ccc(Br)cc1)C(=O)NC1CCCCCC1 (stereo unspecified),2.7%,–
Cc1ccc(N(C(=O)c2sc(C)nc2C)C(C(=O)NC(C)(C)C)c2ccncc2)cc1 (stereo unspecified),-12.3%,–
COc1ccc(/C=C(\NC(=O)c2ccccc2)C(=O)NCCN2CCOCC2)cc1OC,3.72%,–
CCCCN(C(=O)CCNC(=O)NC12CC3CC(CC(C3)C1)C2)c1c(N)n(CCCC)c(=O)[nH]c1=O,–,13.1 µM (active)
O=[N+]([O-])c1cc([N+](=O)[O-])c2cccnc2c1O,–,inactive
COc1cccc(C2CC(c3cccs3)=NN2C(=O)CSC2=NCCS2)c1OC (stereo unspecified),–,10.4 µM (active)
CNc1nc(-c2ccccc2)cc(-c2ccccc2)n1,-5.46%,–
CCc1ccc(-c2cc(C)no2)cc1S(=O)(=O)NCCc1ccc(S(N)(=O)=O)cc1,-28.2%,–
CC(C)CNC(=O)c1cc(-c2ccc(Br)cc2)on1,232%,–
CN1C(=O)c2ccc(C(=O)Nc3ccc(Br)cn3)cc2C1=O,0.546%,–
Cc1cnc(CN(C)C(=O)C2CCC(=O)N(CCc3cccc(F)c3)C2)[nH]1 (stereo unspecified),18.4%,–
O=C1c2ccccc2C2=Nc3ccccc3SC(c3ccccc3F)C12 (stereo unspecified),–,0.329 µM (active)
Cc1coc2c1c(C)cc1oc(=O)c(CC(=O)NCC(=O)N[C@H](C(=O)O)C(C)C)c(C)c12,-9.45% [at 0.00184 µM],–
CC(=O)N1CCN(CC(C)(C)NS(=O)(=O)c2ccc(C)cc2)CC1,6.55%,–
Cc1cc(Cl)c2oc(C(=O)N(C)C(C)c3ccccn3)c(C)c2c1 (stereo unspecified),8.93%,–
CC(C)C(=O)N1CC(=O)Nc2ccc(F)cc2C1c1ccc(F)cc1 (stereo unspecified),-8.58%,–
Cc1c(C(C)(C)O)[nH]c2ccc(C#N)cc12,25.6%,–
O=C(Cn1c(=O)n(Cc2ccco2)c(=O)c2ccccc21)NCC1CCCO1 (stereo unspecified),0.136%,–
CC(C)CN(C(=O)Cn1c(=O)cnc2ccccc21)C1CCS(=O)(=O)C1 (stereo unspecified),13.7%,–
COc1ccc(C2(CNC(=O)Cc3ccc(OC)c(OC)c3)CCCC2)cc1,17.5%,–
Cn1c(-c2ccco2)nc2cc3ccccc3cc21,126%,–
CN(C)S(=O)(=O)c1cccc(C(=O)OCC(=O)N2CCCC2=O)c1,43.3%,–
CCOC(=O)c1ccccc1NC(=O)COC(=O)C(Cc1c[nH]c2ccccc12)NC(C)=O (stereo unspecified),15.1%,–
CCc1ccc(NC(=O)Cn2ncn3c(cc4ccccc43)c2=O)cc1,9.52%,–
